The panel holds about 79,000 compounds, 15% with a hit somewhere; the sample as a whole holds those more often. Unmarked numbers belong to inactive results. Activity calls are given as the source filed them. Cut-off read from the data, not from the text of the source: active = growth inhibition above about 70%; inactive = the rest.

Experiment [1] is described as follows: NCI Yeast Anticancer Drug Screen. Data for the rad50 strain (AID 155).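 Note: 0% = growth of vehicle-only cultures of the same strain.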 The note with it: S. cerevisiae rad50 strain growth inhibition, hits give high values. In outline:
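Relative growth inhibition (compound vs vehicle) was measured in yeast with a defined repair-gene alteration.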

Experiment [2] in a line: NCI Yeast Anticancer Drug Screen. Data for the mec2-1 strain (AID 157). The note with it: S. cerevisiae mec2-1 strain, hits give high values. Summed up: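 Growth inhibition is read against vehicle-treated controls after compound exposure of the mec2-1 yeast strain, which is defective in DNA damage repair or cell cycle control.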
Experiment [3] in a line: NCI Yeast Anticancer Drug Screen. Data for the sgs1 mgt1 strain (AID 161).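 Note: 0% = growth of cultures given vehicle only.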 The note with it: S. cerevisiae sgs1 mgt1 strain, hits give high values. Summed up: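 Compounds are added to genetically altered yeast, and growth is compared with cultures given vehicle alone to give percent inhibition.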
Experiment [4] can be described thus: NCI Yeast Anticancer Drug Screen. Data for the cln2 rad14 strain (AID 165).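 Note: 0% = growth equal to vehicle treated cultures.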 Particulars: S. cerevisiae cln2 rad14 strain, hits give high values. In outline: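 Growth inhibition, relative to vehicle-treated controls, is the read-out. The test organism is a yeast strain with defined genetic alterations, cln2 rad14.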
The nature of experiment [5]: NCI Yeast Anticancer Drug Screen. Data for the bub3 strain (AID 167). Particulars: S. cerevisiae bub3 mutant strain, hits give high values. Summed up: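 Screening used yeast with an engineered genetic alteration affecting cell cycle control. Compound-exposed cultures were compared with vehicle cultures, and reduced growth was taken as inhibition.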
Experiment [6] can be described thus: NCI Yeast Anticancer Drug Screen. Data for the mlh1 rad18 strain (AID 175). The note with it: S. cerevisiae mlh1 rad18 strain growth inhibition, hits give high values. In outline: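 Cells of a genetically altered yeast strain, deficient in DNA damage repair, were treated with compound. Their growth was then compared with that of vehicle-treated cultures to give inhibition.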

Where [7] appears, read: at 5.0 µM (retest, dose inferred, filed as 0.5).
[8] abbreviates: at 50.0 µM (retest, dose inferred, filed as 5.0).

On to `CC1=NN(C(=O)c2ccncc2)C(=O)C1N=Nc1ccc(C)c([N+](=O)[O-])c1` (stereo not given), for which the growth inhibition is 10% in experiment [1] (setting [7]); 61% in experiment [1] (setting [8]); 47.5% in experiment [1] (at 50.0 µM); 2% in experiment [2] (setting [7]); 28% in experiment [2] (setting [8]); 19.4% in experiment [2] (at 50.0 µM). Besides, the growth inhibition is 29% in experiment [3] (setting [7]); 94% (active) in experiment [3] (setting [8]); 88.8% (active) in experiment [3] (at 50.0 µM); 6% in experiment [4] (setting [7]); 24% in experiment [4] (setting [8]); -14.6% in experiment [4] (at 50.0 µM). Also, the growth inhibition in experiment [5] (setting [7]) is 1%; in experiment [5] (setting [8]), 18%; in experiment [5] (at 50.0 µM), 3.65%; in experiment [6] (setting [7]), 12%; in experiment [6] (setting [8]), 69%; in experiment [6] (at 50.0 µM), 20.4%.

Take `CCn1c2ccc([N+](=O)[O-])cc2c2c([N+](=O)[O-])c(-n3cccc3)ccc21`: the growth inhibition is 24% in experiment [1] (setting [7]); 59% in experiment [1] (setting [8]); 86% (active) in experiment [1] (at 50.0 µM); 2% in experiment [2] (setting [7]); 10% in experiment [2] (setting [8]); 0.3% in experiment [2] (at 50.0 µM). In addition, the growth inhibition was 5% in experiment [3] (setting [7]); 28% in experiment [3] (setting [8]); 36.4% in experiment [3] (at 50.0 µM); -3% in experiment [4] (setting [7]); 6% in experiment [4] (setting [8]); 8.9% in experiment [4] (at 50.0 µM). In addition, the growth inhibition in experiment [5] (setting [7]) was -3%; in experiment [5] (setting [8]) it was -4%; in experiment [5] (at 50.0 µM), 10.9%; in experiment [6] (setting [7]) it was 3%; in experiment [6] (setting [8]), 29%; in experiment [6] (at 50.0 µM), 21.2%.

For `ClC(Cl)(Cl)C(NCCN1CCOCC1)c1ccccc1` (stereo not given), the growth inhibition in experiment [1] (setting [7]) is 99% (active); in experiment [1] (setting [8]) it was 88% (active); in experiment [1] (at 50.0 µM), 80% (active); in experiment [2] (setting [7]), 100% (active); in experiment [2] (setting [8]), 99% (active); in experiment [2] (at 50.0 µM) it was 61.7%. Further, the growth inhibition in experiment [3] (setting [7]) is 100% (active); in experiment [3] (setting [8]), 98% (active); in experiment [3] (at 50.0 µM), 84.5% (active); in experiment [4] (setting [7]) it was 66%; in experiment [4] (setting [8]) it was 55%; in experiment [4] (at 50.0 µM), 78.8% (active). Besides, the growth inhibition in experiment [5] (setting [7]) was 98% (active); in experiment [5] (setting [8]), 97% (active); in experiment [5] (at 50.0 µM), 66.3%; in experiment [6] (setting [7]), 99% (active); in experiment [6] (setting [8]) it was 98% (active); in experiment [6] (at 50.0 µM), 78.7% (active).

Consider `Brc1cccc[n+]1Cc1cc2ccccc2c2ccccc12`, for which the growth inhibition in experiment [1] (setting [7]) was 0%; in experiment [1] (setting [8]) it was 91% (active); in experiment [1] (at 50.0 µM), 97.2% (active); in experiment [2] (setting [7]), 32%; in experiment [2] (setting [8]), 74% (active); in experiment [2] (at 50.0 µM), 97.5% (active). For the same compound, the growth inhibition in experiment [3] (setting [7]) is 0%; in experiment [3] (setting [8]), 88% (active); in experiment [3] (at 50.0 µM), 98.6% (active); in experiment [4] (setting [7]), -5%; in experiment [4] (setting [8]), 70% (active); in experiment [4] (at 50.0 µM), 94.5% (active). For the same compound, the growth inhibition in experiment [5] (setting [7]) was -12%; in experiment [5] (setting [8]), 91% (active); in experiment [5] (at 50.0 µM) it was 97.5% (active); in experiment [6] (setting [7]), 1%; in experiment [6] (setting [8]), 88% (active); in experiment [6] (at 50.0 µM), 97.9% (active).

As for `CC1(CO)CCCC2(C)C3=C(CCCC3)CCC12` (stereo not given), the growth inhibition in experiment [1] (setting [7]) was -102%; in experiment [1] (setting [8]) it was 94% (active); in experiment [1] (at 50.0 µM), -3.55%; in experiment [2] (setting [7]), -56%; in experiment [2] (setting [8]), 96% (active); in experiment [2] (at 50.0 µM) it was 52.1%. Also, the growth inhibition in experiment [3] (setting [7]) is -60%; in experiment [3] (setting [8]), 96% (active); in experiment [3] (at 50.0 µM), 46.1%; in experiment [4] (setting [7]) it was -60%; in experiment [4] (setting [8]) it was 95% (active); in experiment [4] (at 50.0 µM), 10.1%. Moreover, the growth inhibition is -67% in experiment [5] (setting [7]); 95% (active) in experiment [5] (setting [8]); 42% in experiment [5] (at 50.0 µM); -108% in experiment [6] (setting [7]); 95% (active) in experiment [6] (setting [8]); 46.4% in experiment [6] (at 50.0 µM).

For the compound `CCCCCCSc1nn(CCC#N)c(=O)[nH]c1=O`, the growth inhibition in experiment [1] (setting [7]) was -1%; in experiment [1] (setting [8]), -36%; in experiment [1] (at 50.0 µM), 96% (active); in experiment [2] (setting [7]) it was 5%; in experiment [2] (setting [8]) it was 36%; in experiment [2] (at 50.0 µM), 93.5% (active). In addition, the growth inhibition in experiment [3] (setting [7]) is 1%; in experiment [3] (setting [8]), 40%; in experiment [3] (at 50.0 µM), 91.5% (active); in experiment [4] (setting [7]), 13%; in experiment [4] (setting [8]), 10%; in experiment [4] (at 50.0 µM), 78.5% (active). For the same compound, the growth inhibition in experiment [5] (setting [7]) is 24%; in experiment [5] (setting [8]), -6%; in experiment [5] (at 50.0 µM), 74.8% (active); in experiment [6] (setting [7]), 3%; in experiment [6] (setting [8]), 21%; in experiment [6] (at 50.0 µM), 96.7% (active).

Turning to `NNC(=S)Nc1ccccc1`, the growth inhibition was 3% in experiment [1] (setting [7]); 5% in experiment [1] (setting [8]); -7.25% in experiment [1] (at 50.0 µM); -3% in experiment [2] (setting [7]); 1% in experiment [2] (setting [8]); 79.9% (active) in experiment [2] (at 50.0 µM). The growth inhibition is -1% in experiment [3] (setting [7]); 1% in experiment [3] (setting [8]); -14.6% in experiment [3] (at 50.0 µM); 5% in experiment [4] (setting [7]); -4% in experiment [4] (setting [8]); -28.9% in experiment [4] (at 50.0 µM). The growth inhibition in experiment [5] (setting [7]) is 1%; in experiment [5] (setting [8]), -1%; in experiment [5] (at 50.0 µM), 2.2%; in experiment [6] (setting [7]), -1%; in experiment [6] (setting [8]) it was 10%; in experiment [6] (at 50.0 µM), 8.05%.

With `Cc1c(N=Nc2ccc(Br)cc2)c(-c2ccccc2)nn1C(N)=S`, the growth inhibition was -2% in experiment [1] (setting [7]); 93% (active) in experiment [1] (setting [8]); 97.7% (active) in experiment [1] (at 50.0 µM); 1% in experiment [2] (setting [7]); 97% (active) in experiment [2] (setting [8]); 97.5% (active) in experiment [2] (at 50.0 µM). Also, the growth inhibition is 7% in experiment [3] (setting [7]); 97% (active) in experiment [3] (setting [8]); 98% (active) in experiment [3] (at 50.0 µM); -4% in experiment [4] (setting [7]); 94% (active) in experiment [4] (setting [8]); 95.4% (active) in experiment [4] (at 50.0 µM). Moreover, the growth inhibition in experiment [5] (setting [7]) was 7%; in experiment [5] (setting [8]) it was 95% (active); in experiment [5] (at 50.0 µM), 96.5% (active); in experiment [6] (setting [7]) it was 0%; in experiment [6] (setting [8]) it was 97% (active); in experiment [6] (at 50.0 µM) it was 97.7% (active).

In the case of `CNC(=S)/N=c1/sc([N+](=O)[O-])c(C)n1C`, the growth inhibition was -26% in experiment [1] (setting [7]); -4% in experiment [1] (setting [8]); 65.5% in experiment [1] (at 50.0 µM); -6% in experiment [2] (setting [7]); 0% in experiment [2] (setting [8]); 12.5% in experiment [2] (at 50.0 µM). Further, the growth inhibition in experiment [3] (setting [7]) is -7%; in experiment [3] (setting [8]), 7%; in experiment [3] (at 50.0 µM) it was 67.7%; in experiment [4] (setting [7]), -33%; in experiment [4] (setting [8]) it was -14%; in experiment [4] (at 50.0 µM), -1.95%. The growth inhibition is -4% in experiment [5] (setting [7]); 5% in experiment [5] (setting [8]); 44.9% in experiment [5] (at 50.0 µM); -20% in experiment [6] (setting [7]); -12% in experiment [6] (setting [8]); 54.8% in experiment [6] (at 50.0 µM).

`CCC(CO)Nc1nc2cc(Cl)ccc2c2ccc(Cl)cc12` (stereo not given): the growth inhibition is 19% in experiment [1] (setting [7]); 98% (active) in experiment [1] (setting [8]); 93.6% (active) in experiment [1] (at 50.0 µM); 2% in experiment [2] (setting [7]); 99% (active) in experiment [2] (setting [8]); 94.8% (active) in experiment [2] (at 50.0 µM). Besides, the growth inhibition in experiment [3] (setting [7]) was 24%; in experiment [3] (setting [8]), 97% (active); in experiment [3] (at 50.0 µM) it was 95.6% (active); in experiment [4] (setting [7]), -4%; in experiment [4] (setting [8]), 97% (active); in experiment [4] (at 50.0 µM), 89.8% (active). Further, the growth inhibition in experiment [5] (setting [7]) was 11%; in experiment [5] (setting [8]), 97% (active); in experiment [5] (at 50.0 µM) it was 95.5% (active); in experiment [6] (setting [7]) it was 20%; in experiment [6] (setting [8]), 96% (active); in experiment [6] (at 50.0 µM), 94% (active).

Source of the values: PubChem BioAssay (NCI).
